The values below come from ChEMBL document CHEMBL1157539, “Thousands of chemical starting points for antimalarial lead identification” (Nature, 2010).

The experiment relates to Plasmodium falciparum. As to the kind of experiment: GSK_TCMDC: Inhibition of Plasmodium falciparum Dd2 in whole red blood cells, using parasite LDH activity as an index of growth. Test compounds present at 2uM. It is filed as functional.
In turn, `CCOC(=O)CCCOc1cc(Cc2cnc(N)nc2N)cc(OC)c1OC` displayed an Inhibition of 3%.
As for `O=C(N[C@@H](Cc1ccccc1)C(=O)NCc1cccc2ccccc12)c1ccc(O)c(-c2ccc(Cl)c(Cl)c2)c1`, the Inhibition is on record as 97%.
With `COCCN1CCC(NCC(C)(C)c2nc(-c3ccc(Cl)c(O)c3)c(-c3ccncc3)[nH]2)CC1.Cl` the figure was 47%; with `O=C(Nc1cc(Cl)ccc1Cl)N[C@H]1CCN(CCCCCNC(=O)C2CC2c2ccc(Cl)c(Cl)c2)C1` (some centres undefined), 1%; with `COC(=O)c1cccc(CNCc2ccc(-c3ccc(-c4nc5cc(F)ccc5[nH]4)s3)cc2)c1.O=C(O)C(F)(F)F`, 82%.
For `Cc1c(Br)cc2nc(-c3ccc(C(=O)NC4CCN(Cc5ccccc5)CC4)cc3)[nH]c2c1C`, the Inhibition came to 98%.
On to `Cl.N=C(NCCCCC1CCCCC1)c1cccc(C(=N)NCCCCC2CCCCC2)n1`, for which the Inhibition stood at 19%.
With `Cc1ccc(OC2CCN(CCCCC3(C)C(=O)Nc4ccccc43)CC2)cc1.Cl` (centres undefined) the figure was 2%; with `COc1ccc(C=NNc2nc3ccccc3[nH]2)cc1O`, 13%; with `CCCCOc1cc(C)nc2ccc(NC(=O)COCC(=O)Nc3ccc4nc(C)cc(OCCCC)c4c3)cc12`, 28%.
With `O=C(Nc1ccc(-c2nc3ccccc3[nH]2)cc1)c1ccc(Cl)c([N+](=O)[O-])c1`, the Inhibition is listed as 4%.
With `Nc1c(Cl)cc(C(O)CNCCCCCCOCCc2ccc(CO)s2)cc1Cl.O=C(O)/C=C/C(=O)O` (centres undefined) the figure was 71%.
`Cc1ccc(O)c(Nc2c3c(c(C#N)c4nc5ccccc5n24)CCC3)c1` returned an Inhibition of 2%.
`COc1ccc2ncc(Cl)c(CCN3CCC(NCc4ccc5c(n4)NC(=O)CO5)CC3)c2c1.Cl`: the Inhibition was determined as 26%.
